From PubChem BioAssay
KB-3-1 cytotox – qHTS assay for MDR1-selective chemotherapeutics: Primary screen using the parental adenocarcinoma cell KB-3-1. KB-3-1 viability, CellTiter-Glo ATP luminescence, 72 h. Potency, µM (series often up to 46.1 µM), most hits filed as cytotoxic. 1.4% of 400,000 active. AID 1347075, 2019; further: nearly all actives have a fitted effect of over 60% in size
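Parental KB-3-1 adenocarcinoma cells in phenol-red-free DMEM with 10% FBS were pin-treated with compounds at several concentrations, incubated 72 h at 37 °C, and viability read by CellTiter-Glo luminescence; concentration-effect curves were fitted after normalization.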
IL1B secr inh – qHTS for Inhibitors of Inflammasome Signaling: IL-1-beta AlphaLISA Primary Screen; THP-1 LPS/ATP IL-1B secretion, AlphaLISA, 16 h; active compounds read low; activity change, % at 57.5 µM; 4.7% of 360,000 active; in the data active means activity change below about -50%; inconclusive means mostly about -30% to -49%
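Secreted IL-1B measured by AlphaLISA bead assay after 16 h compound exposure of THP-1 cells; compounds (final up to 57.5 uM) added 1 h before LPS (250 ng/mL) and ATP (1.25 mM) stimulation; lower signal means less secretion.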
KB-V1 cytotox – qHTS assay for MDR1-selective chemotherapeutics: Primary screen using the drug-selected MDR subline cells KB-V1; KB-V1 MDR cells viability, CellTiter-Glo, 72 h; 3.4% of 400,000 active; Potency, µM (top dose mostly 46.1 µM), actives largely listed as cytotoxic; further: nearly all actives have a fitted effect of over 60% in size
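Cytotoxicity via CellTiter-Glo luminescence after 72 h compound exposure at 37 degrees C. Cells: drug-selected KB-V1 line, DMEM phenol-red free plus 10% FBS. Compounds tested at multiple concentrations; normalized data fitted to concentration-effect curves.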
HT1080-NT tox – qHTS for induction of synthetic lethality in tumor cells producing 2HG: qHTS for the HT-1080-NT fibrosarcoma cell line; HT-1080-NT fibrosarcoma viability, CellTiter-Glo ATP luminescence, 48 h; Potency, µM (highest dose often 46.1 µM), actives largely listed as cytotoxic; 1.6% of 360,000 active;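 further: NT is the 2HG producing partner of a matched IDH1 knockdown line; nearly all actives have a fitted effect of over 55% in size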
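Read-out is CellTiter-Glo luminescence after 10 minutes at room temperature, following 48 hours' compound treatment of HT-1080-NT cells (750 cells/well, RPMI, 5% FBS, 37 degrees C).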
HT1080 IDH1KD tx – qHTS for induction of synthetic lethality in tumor cells producing 2HG: qHTS for the HT-1080-IDH1KD cell line | HT-1080 IDH1 knockdown viability, ATP luminescence, 48 h | 2% of 360,000 active | Potency, µM (top dose mostly 46.1 µM), actives largely listed as cytotoxic
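HT-1080-IDH1KD cells (IDH1 knocked down), 750/well in RPMI with 5% FBS, treated with compound 48 h at 37 degrees C. Viability by CellTiter-Glo luminescence, normalised to DMSO and no-cell wells; concentration-response curves classed.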
A number is an active result; . = inactive; ? = inconclusive; / = not tested or not shown. Hits are enriched below; roughly 8.8% of the tested compounds scored in any of these assays. Unless noted, the call rests on the fitted dose curve; in most records, active means well fitted curve in the direction sought with a large enough effect; inconclusive means small, poorly fitted or top-dose-only effect, or another doubt; inactive means no such curve, though single readings can be large; an effect the other way counts as inactive or inconclusive.

SMILES	KB-3-1 cytotox	IL1B secr inh	KB-V1 cytotox	HT1080-NT tox	HT1080 IDH1KD tx
CCc1cccc(C)c1NC(=O)C1CCN(S(=O)(=O)Cc2ccccc2)CC1	.	/	.	/	/
CCOC(=O)c1c2c(n(C)c1C)C(=O)C(=O)c1ccc(Br)cc1-2	3.7µM	.	3.3µM	?	?
c1ccc2c(CSc3nnc(-c4ccncc4)o3)cccc2c1	.	.	14.6µM	?	.
CC(O)CNCCCOc1ccc(Cl)cc1C(C)(C)C (stereo not given)	?	-66	21µM	18µM	?
COc1ccccc1Nc1nc(-c2sc(NC(=O)C(C)(C)C)nc2C)cs1	8.2µM	.	.	.	.
COc1ccc(Cl)cc1NC(=O)NCCc1c(C)nn(C)c1C	.	/	.	/	/
Cc1cc(NC(=O)NC(=O)c2ccccc2)no1	.	.	.	.	.
CCOc1ccc(NC(=O)c2ccc(Cn3nc(C)cc3C)o2)cc1	.	.	.	.	.
CC1CCCCN1S(=O)(=O)c1ccc(C(=O)Nc2ccccc2-c2nc3ccccc3[nH]2)cc1 (stereo not given)	?	.	23µM	.	.
COc1cc(C(=O)Nc2ccc(Nc3ccccc3)cc2)cc(OC)c1OC	.	-56	.	.	.
CC(=O)c1cccc(-c2ccnc3c2CC(C(=O)NCCC(F)(F)F)O3)c1 (stereo not given)	7.31µM	.	?	?	20.6µM
CCOC(=O)C1(Cc2ccc(Cl)cc2)CCN(C(=O)CCc2cnccn2)CC1	?	.	?	.	.
COc1ccccc1N1CCN(C(=S)Nc2ccc3nc(N4CCOCC4)cc(C)c3c2)CC1	.	-168	.	.	?
CC(C)CC1OC(C(C)C)Cc2[nH]c(=S)[nH]c(=O)c21 (stereo not given)	.	.	.	.	.
COc1ccc(-c2nc(C)c(CCNS(=O)(=O)c3cc(C)c(C)cc3C)s2)cc1	?	/	18.4µM	/	/
Cn1cc(-c2coc3c(C(=O)NCc4cccc(Cl)c4)cccc23)cn1	.	-67.6	.	?	.
COC(=O)c1cc(NS(=O)(=O)c2ccc(OC)c(OC)c2)ccc1Cl	.	.	.	.	.
COc1cccc(CNC(=O)c2cccc(S(=O)(=O)N3CCN(Cc4ccccc4)CC3)c2)c1	.	.	15µM	.	.
Cc1c(C)n(CCCN(C)C)c2ncnc(NC3CCCCC3)c12	.	-53	.	.	?
CCOC(=O)N1CCN(C(=O)CSc2cc(C)nc3c(-c4ccccc4OC)c(C)nn23)CC1	.	.	?	10µM	11µM
COc1cc(NC(=O)c2cc3nc(-c4ccc(C)cc4)cc(C(F)(F)F)n3n2)cc(OC)c1OC	.	/	.	/	/
O=C(c1ccccc1)N1N=C(c2ccccc2)CC1(O)C(F)(F)F (stereo not given)	.	.	.	.	.
Nc1nsc2ccccc12	?	-99	?	2.5µM	2.5µM
CNc1nc(NCCOc2ccccc2Cl)c2sccc2n1	.	?	?	?	.
CCOc1ccc2nc(SCCNS(=O)(=O)c3ccccc3)sc2c1	?	-68	?	?	?
SMILES	KB-3-1 cytotox	IL1B secr inh	KB-V1 cytotox	HT1080-NT tox	HT1080 IDH1KD tx
COc1ccc(Cn2c(CCC(=O)NCc3cccc(Cl)c3)nc3cccnc32)cc1	.	/	.	/	/
CC(C)CCNC(=O)c1ccc2c(c1)ncn2C1CCCC1	.	-61.9	.	.	.
COC(=O)c1c(NC(=O)/C=C/C(=O)O)sc(Cc2ccccc2)c1C	?	-111	?	.	?
COc1cc(-c2coc3c(C(=O)NCc4ccc(OC)c(OC)c4)cccc23)ccc1O	?	.	?	?	3.26µM
Cc1ccc2ccc(C3C(=O)c4ccccc4C3=O)nc2c1	.	.	.	.	.
Cc1nnc(N/N=C/c2ccc(-c3ccc(Br)cc3)o2)n1N	.	.	.	?	?
